High-throughput results from PubChem.
This excerpt belongs to a sample that is enriched for hits.
HIV RNase H inh-1: blocks HIV-1 RNase H cleavage of RNA/DNA duplex; inhibition, % at 10 µM; P04585; RT-RNase H RNA/DNA duplex cleavage, fluorescence; AID 565; hit rate 1.9% among 65,000; in the data active means inhibition above about 50%
HIV RNase H inh-2: confirmation of HIV-1 reverse transcriptase RNase H inhibitors; shares compounds with HIV RNase H inh-1; Recombinant RT RNase H, fluorescent RNA/DNA duplex cleavage; inhibition, % at 10 µM; hit rate 39% among 1,000; AID 651; in the data active means inhibition above about 48%; inconclusive means no clear call, values can overlap the other calls
Large screens that a line does not name were inactive (follow-up assays come after a bar, where shown).

O=C(C1COc2ccccc2O1)N1CCc2ccccc21 (configuration not stated)	none
COC(=O)CN1C(=O)C(O)(CC(=O)c2ccc(C)cc2)c2ccccc21 (configuration not stated)	HIV RNase H inh-1 54 | HIV RNase H inh-2 inactive
Cn1c(N)c(C(=O)COC(=O)C2(c3cccc(F)c3)CCCC2)c(=O)n(C)c1=O	none
CCOc1ccc2nc(NC(NC(=O)CC)(C(=O)OC)C(F)(F)F)sc2c1 (configuration not stated)	none
Cn1c(Cn2c(=O)sc3ccccc32)nnc1SCc1ccccc1	none
O=C1CC(=O)CC(c2ccccc2Cl)C1	none
COC(=O)CSc1ccccc1C(=O)OC	none
COc1ccc(C(c2nnnn2Cc2cccs2)N2CCN(c3ccccc3F)CC2)cc1 (configuration not stated)	none
CCOC(=O)c1c(NC(=O)c2nn(CC)cc2Br)c(C#N)cn1-c1ccccc1	none
COC(=O)Nc1nnc(-c2ccncc2)s1	HIV RNase H inh-1 66.8 | HIV RNase H inh-2 inconclusive
CCOC(=O)Cn1c(=O)oc2cc(S(=O)(=O)Nc3cc(Cl)ccc3OC)ccc21	none
CN(C)c1ccc(-c2nn3c(C4CCCCC4)nnc3s2)cc1	none
O=C(c1cc(Cl)ccc1Cl)N1CCOCC1	none
c1ccc(OCc2nn3c(C4CCCCC4)nnc3s2)cc1	HIV RNase H inh-1 64 | HIV RNase H inh-2 inactive
CC(=O)Nc1ccc(S(=O)(=O)/N=C2\SCCN2S(=O)(=O)c2ccc(NC(C)=O)cc2)cc1	none
COc1ccc(CCNC(=O)c2ccc3nc(-c4ccco4)c(-c4ccco4)nc3c2)cc1OC	HIV RNase H inh-1 93 | HIV RNase H inh-2 inactive
Cc1oc(/N=C/c2ccccc2O)c(C#N)c1C	none
CCCn1c(SCC(N)=O)nnc1-c1ccco1	none
Cc1cc(C(=O)OCC(=O)NCCc2ccccc2)c(C)o1	none
CC(C)Cn1c2c(c(O)c(C(=O)Nc3ncccc3O)c1=O)CCCC2	none
COc1ccccc1N1CCN(C(=O)c2cc(-c3cccs3)on2)CC1	none
CCn1c(=O)cc(OCC(=O)Nc2ccccc2C#N)c2ccccc21	none
COc1ccc(-c2noc(-c3ccccc3F)n2)cc1	none
COC(=O)c1c(-c2cccnc2)csc1NC(=O)c1cc(C)on1	HIV RNase H inh-1 86 | HIV RNase H inh-2 inconclusive
CC(=O)N1CCc2cc(S(=O)(=O)CCC(=O)N3CCN(C(=O)c4ccco4)CC3)ccc21	none
O=C(N1CCOCC1)N1CCC(NC(=O)C23CC4CC(CC(C4)C2)C3)CC1	none
CC1(C)CC(=O)c2c(-c3cccs3)n[nH]c2C1	none
O=C(Nc1ccc2nc(-c3cccs3)c(-c3cccs3)nc2c1)N1CCOCC1	none
O=C(NC1CCCC1)C(c1ccco1)N(Cc1ccccc1)C(=O)c1csnn1 (configuration not stated)	none
CCN1CCN(C(=O)c2ccc(NS(=O)(=O)c3ccccc3)cc2)CC1	none
CCOC(=O)N1CCC(N2C(=O)c3ccc(C(=O)NC4CCCCCC4)cc3C2=O)CC1	HIV RNase H inh-1 64.1 | HIV RNase H inh-2 inactive
O=C(NCC1CCCO1)C1CCCCN1S(=O)(=O)c1ccc(F)cc1 (configuration not stated)	none
CCC(C)NC(=O)CSc1nc2ccccc2c(=O)n1CCCC(=O)NCC1CCCO1 (configuration not stated)	none
N#Cc1ccsc1NC(=O)COc1ccc(-c2nnco2)cc1	none
Cn1c(=O)[nH]c(=O)c2c1nc(N1CCCC1)n2CC(O)COc1ccccc1 (configuration not stated)	none
COc1cccc(Cn2nnc(C(=O)Nc3ccc(C)cc3)c2N)c1	none
CCn1c(=S)sc2nc(C)sc21	HIV RNase H inh-1 84 | HIV RNase H inh-2 inactive
Cc1ccc(-n2ncc3c(=O)n(CC(=O)N4CCCc5ccccc54)cnc32)cc1C	none
Cc1ccc(C2CC(C(F)(F)F)n3nc(C(=O)NCC4CCCO4)cc3N2)cc1 (configuration not stated)	none
CCSc1nc2c(c(=O)[nH]c(=O)n2C)n1CC(O)COc1ccccc1C (configuration not stated)	HIV RNase H inh-1 75.7 | HIV RNase H inh-2 inactive
O=c1c2cc(N3CCOCC3)ccc2[nH]c(=S)n1CCN1CCCC1	none
C=CCn1c(SCC(=O)Nc2ccccc2OC)nnc1-c1ccccn1	none
Cc1cc(S(=O)(=O)Nc2ccccc2C(=O)O)ccc1Cl	none
Cc1nc(SCC(=O)c2ccccc2)n[nH]1	HIV RNase H inh-1 59 | HIV RNase H inh-2 inactive
CCOC(=O)C(CC)n1cnc2c(nnn2-c2ccc(OC)cc2)c1=O (configuration not stated)	none
O=C(CCC(=O)Nc1ccc(Oc2ccccc2)cc1)NCCO	none
CC(C)Sc1nc(-c2cccs2)nc2c1c(=O)n(C)c(=O)n2C	HIV RNase H inh-1 73.6 | HIV RNase H inh-2 90.4
CC(=O)C(Sc1nc(-c2ccco2)nc2c1c(=O)n(C)c(=O)n2C)C(=O)N(C)C (configuration not stated)	none
COc1cccc(CNC(=O)c2nnn(CC(=O)Nc3ccc(C)c(C)c3)c2N)c1	none
COC(=O)c1ccc(CSc2nc(C)nc3c2c(=O)n(C)c(=O)n3C)o1	none
COc1ccc(/C(O)=C2\C(=O)C(=O)N(c3cc(C)on3)C2c2ccccc2OC)cc1 (configuration not stated)	none
Cc1cc(C)n(-c2nc3c(c(=O)[nH]c(=O)n3C)n2CC(O)COc2ccccc2C)n1 (configuration not stated)	none
COC(=O)c1ccc2c(c1)N(Cc1nc(-c3cccc(C)c3)oc1C)C(=O)C1CCCN21 (configuration not stated)	HIV RNase H inh-1 71 | HIV RNase H inh-2 67
COc1ccccc1N(O)C1CC(=O)N(c2ccc(Br)cc2)C1=O (configuration not stated)	HIV RNase H inh-1 68 | HIV RNase H inh-2 inactive
Cc1ccc2c(c1)N(CCC(=O)NCCCOC(C)C)C(=O)C(C)O2 (configuration not stated)	none
Cc1cccc(N2C(=O)CC(N(O)c3ccccc3)C2=O)c1 (configuration not stated)	none
COC(=O)Nc1nnc(-c2ccccc2Cl)s1	none
Cc1cccc(-c2nc(CN3CCCC(C(=O)NC4CCCCCC4)C3)c(C)o2)c1 (configuration not stated)	none
COC(=O)CSC1=NS(=O)(=O)c2ccccc21	HIV RNase H inh-1 66 | HIV RNase H inh-2 inactive
O=S(=O)(Nc1ccc2nc(-c3ccc(Br)o3)[nH]c2c1)c1ccccc1	none
CCOC(=O)N1CCN(c2cc(C)c(C(C)=O)cc2F)CC1	none
COC(=O)CN1C(=O)C(O)(CC(=O)c2ccccc2)c2ccccc21 (configuration not stated)	none
CNC(=O)c1ccsc1NC(=O)c1ccc(Cl)s1	none
O=C(O)c1cc(-c2ccco2)nc2ccc(Br)cc12	HIV RNase H inh-1 78 | HIV RNase H inh-2 inactive
O=C(c1ccc(-c2cccc(C(F)(F)F)c2)o1)N1CCOCC1	none
COCC(=O)/C=C1\Sc2ccccc2N1C	none
Cc1nc(SC2CC(=O)N(c3ccccc3)C2=O)nc2c1CCCC2 (configuration not stated)	none
